Data reported in PubChem BioAssay (EPA / NIEHS).
Results filed as inconclusive are left out. Activity calls are given as the source filed them. How the source made its calls: active means hit-call score of the fitted dose curve at least 0.9, where 1 is the maximum; inconclusive means response in the unintended direction; inactive means score below 0.9.

read-out: alkyl and aryl transferase (GSTA2), GSTA2 (gene 2939); experiment: CLD_GSTA2_48hr: CellzDirect (CLD) Gene Expression Assay for alkyl and aryl transferase (GSTA2) at 48 hours (AID 2283708)
Experimental: CLD_48hr is a cell-based, multiplexed-readout assay that uses hepatocyte, a human liver primary cell, with measurements taken at 48 hours after chemical dosing in a 96-well plate.CLD_GSTA2_48hr is one of 16 assay component(s) measured or calculated from the CLD_48hr assay. It is designed to make measurements of mRNA induction, a form of inducible reporter, as detected with chemiluminescence signals by Quantitative Nuclease Protection Assay (qNPA) technology.Data from the assay component CLD_GSTA2_48hr was analyzed at the endpoint, CLD_GSTA2_48hr, in the positive analysis fitting direction relative to DMSO as the negative control and baseline of activity. Using a type of inducible reporter, gain-of-signal activity can be used to understand changes in the reporter gene as they relate to the gene GSTA2. Furthermore, this assay endpoint can be referred to as a primary readout. To generalize the intended target to other relatable targets, this assay endpoint is annotated to the transferase intended target family, where subfamily is alkyl and aryl transferase.
Human hepatocyte cultures were treated daily for two consecutive days with fresh dosing solutions containing appropriate concentrations of the 320 ToxCast chemicals (chemical identities were blinded to CellzDirect and other ToxCast collaborators), vehicle control (0.2% DMSO), and positive control inducers as summarized in Table 1. […] These replicate data, coupled with internal replicates designed within the blinded ToxCast chemical library, provided additional data to evaluate interindividual differences between hepatocyte preparations and their potential impact on chemical profiles.Cell morphology and integrity were evaluated using phase-contrast microscopy as an indicator of hepatocyte cell health (Tyson & Green, 1987). Cultures for each treatment group (i.e., media, vehicle [0.2% DMSO], positive control inducers [multiple concentrations], and the ToxCast chemicals [multiple concentrations]) were observed and cell morphology was assessed relative to vehicle control cultures at each harvest time point (0, 6, 24, or 48 h). […] Images were evaluated at the conclusion of the study to assess changes in cell integrity and account for the effects of chemical exposure on uncharacteristic changes in concentration-dependent gene expression profiles. The results from these determinations of apparent cytotoxicity were annotated (yes/no) alongside the corresponding qNPA data for reference.At the conclusion of each treatment period, hepatocyte cultures (96-well) were washed with 1 volume of HBSS, lysed by addition of 25 ul ArrayPlate lysis buffer (HTG, Tucson, AZ), and 70 ul/well of Denaturation Oil, denatured by incubation at 95C for 10 min, and frozen at approximately -70C until analysis by nuclease protection assay (qNPA) (Roberts et al., 2007). For qNPA analysis, cell lysates were thawed at 50C for approximately 30 min, qNPA probes were added, and samples were incubated at 95C for 10 min to begin the detection process by denaturing the target RNA, dissociating the duplexes and secondary structure hybridization. At the conclusion of the hybridization period, S1 nuclease reagent was added to each sample to digest all nonprotected nucleotides at 50C for 60-90 min. At the conclusion of the S1 nuclease digestions, all reactions were stopped by transfer of all the samples to fresh plates containing stop solution and incubated at 95C for 15 min to deactivate the enzyme, dissociate the mRNA/ DNA probe heterodimers, and hydrolyze the resulting single stranded mRNA, leaving a stoichiometric amount of single-stranded DNA nuclease protection probe, unmodified in sequence, as the only intact oligonucleotide left in the sample. Neutralization solution was subsequently applied to cooled (room temperature) plates, and samples were transferred to ArrayPlates for overnight incubations at 50Cto allow probes to be captured onto programmed locations on the ArrayPlates. […]

| Structure (SMILES) | outcome | AC50 |
| --- | --- | --- |
| Fc1ccc(Oc2ccnc3cc(Cl)cc(Cl)c23)cc1 | inactive | – |
| CC(C)C1(C)N=C(c2nc3ccccc3cc2C(=O)O)NC1=O (stereo not given) | inactive | – |
| N#Cc1cc(Br)c(O)c(Br)c1 | inactive | – |
| CCOc1cc(Oc2ccc(C(F)(F)F)cc2Cl)ccc1[N+](=O)[O-] | inactive | – |
| CN(C)C(=S)SSC(=S)N(C)C | inactive | – |
| CCON=C(CC)C1=C(O)CC(c2c(C)cc(C)cc2C)CC1=O (stereo not given) | inactive | – |
| CC(C)Oc1cc(-n2nc(C(C)(C)C)oc2=O)c(Cl)cc1Cl | inactive | – |
| COC(=O)C(C)Oc1ccc(Oc2ccc(Cl)cc2Cl)cc1 (stereo not given) | inactive | – |
| COC(=O)c1ccccc1C(=O)OC | inactive | – |
| CNC(=S)S | inactive | – |
| Cc1c(F)c(F)c(COC(=O)C2C(/C=C(\Cl)C(F)(F)F)C2(C)C)c(F)c1F (stereo not given) | inactive | – |
| Cc1ccc(-c2c(Cl)nc(C#N)n2S(=O)(=O)N(C)C)cc1 | inactive | – |
| Oc1ccccc1-c1ccccc1 | inactive | – |
| C#CCOS(=O)OC1CCCCC1Oc1ccc(C(C)(C)C)cc1 (stereo not given) | inactive | – |
| CCCC1COC(Cn2cncn2)(c2ccc(Cl)cc2Cl)O1 (stereo not given) | inactive | – |
| CO/C=C(/C(=O)OC)c1ccccc1Oc1cc(Oc2ccccc2C#N)ncn1 | – | 20 µM (active) |
| CC(C)(C)c1ccc(CSc2cnn(C(C)(C)C)c(=O)c2Cl)cc1 | inactive | – |
| C=CC1(C)OC(=O)N(c2cc(Cl)cc(Cl)c2)C1=O (stereo not given) | inactive | – |
| CCCCNC(=O)OCC#CI | inactive | – |
| CC1COC(Cn2cncn2)(c2ccc(Oc3ccc(Cl)cc3)cc2Cl)O1 (stereo not given) | inactive | – |

| Structure (SMILES) | outcome | AC50 |
| --- | --- | --- |
| COc1nc(C)nc(NC(=O)NS(=O)(=O)c2ccccc2Cl)n1 | inactive | – |
| CNC(=O)ON=CC(C)(C)SC | inactive | – |
| CCCCOC(=O)c1ccccc1C(=O)OCCCC | inactive | – |
| N#CC(CCc1ccc(Cl)cc1)(Cn1cncn1)c1ccccc1 (stereo not given) | inactive | – |
| COC(=O)C=C(C)OP(=O)(OC)OC | inactive | – |
| COP(=S)(OC)Oc1nc(Cl)c(Cl)cc1Cl | inactive | – |
| CCNc1nc(Cl)nc(NC(C)C)n1 | inactive | – |
| COc1cnc(OC)n2nc(NS(=O)(=O)c3c(OCC(F)F)cccc3C(F)(F)F)nc12 | inactive | – |
| O=C(O)c1nc(Cl)ccc1Cl | inactive | – |
| N#Cc1nn(-c2c(Cl)cc(C(F)(F)F)cc2Cl)c(N)c1S(=O)C(F)(F)F (stereo not given) | – | 4.25 µM (active) |
| COP(N)(=O)SC (stereo not given) | inactive | – |
| CCCCNC(=O)n1c(NC(=O)OC)nc2ccccc21 | inactive | – |
| CCOC(=O)C(Cl)Cc1cc(-n2nc(C)n(C(F)F)c2=O)c(F)cc1Cl (stereo not given) | inactive | – |
| COc1nc(C)nc(NC(=O)NS(=O)(=O)c2ccccc2CCC(F)(F)F)n1 | inactive | – |
| CCCN(CCC)c1c([N+](=O)[O-])cc(S(N)(=O)=O)cc1[N+](=O)[O-] | inactive | – |
| CC(Oc1ccc(Cl)cc1Cl)C(=O)O (stereo not given) | inactive | – |
| CCOC(=O)CC(SP(=S)(OC)OC)C(=O)OCC (stereo not given) | inactive | – |
| COC(=O)N(OC)c1ccccc1COc1ccn(-c2ccc(Cl)cc2)n1 | – | 33.8 µM (active) |
| C=CCC1=C(C)[C@@H](OC(=O)[C@@H]2[C@@H](C=C(C)C)C2(C)C)CC1=O | inactive | – |
| CCc1nn(C)c(C(=O)NCc2ccc(C(C)(C)C)cc2)c1Cl | inactive | – |
